PubChem BioAssay AID1508600 (Functional Genomics Laboratory (NCATS/FGL), 2020)
Screen size: about 53,000 sequences; about 3,700 (7%) were called active.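 The calls were made as follows: active = gene knockdowns whose robust z-score for IL-1 alpha signal is at least 2 or at most -2, so actives lie on both sides; inactive = the rest.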 The sample as a whole holds a higher share of actives than the screen did.

Test: Components of the Cytosolic LPS Sensing Pathway: Gene Identification via Genome-wide siRNA Screen;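 also: robust z of the log signal after scaling to non-targeting control siRNA wells of the plate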
Conditions: RAW264.7 macrophages, IL-1a HTRF, actives lie on both sides, screened at 100 nM (by protocol), cells primed 5 h with Pam3CSK4 first
In short: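 Using IL-1a HTRF as read-out, the screen measured release from RAW264.7 cells after 48h siRNA knockdown (100 nM), 5 h Pam3CSK4 priming and 24 h cytosolic LipidA. Values were expressed relative to negative-control wells as robust z-scores.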

z-score, inactive:
GGAUUCCUGUUAAAAGUCUTT against Azin1 -0.152
GGUUUGUGGAUGACAACGGTT against Mtf1 0.216
CCAGUCAUCAUGCUACACGTT against Slc19a3 0.473
GGCUGUAAGGGAACAGCUATT against Irf2bp1 -0.615
GGAAGAAACUGAGAAACUGTT against Fam205c 0.48
GGUCAAGAGGAGGGUACCUTT against Foxred2 0.313
GCUGAAGACCGACUACAAGTT against Cnih1 0.569
GGAUACUGGCAUGAAAUUGTT against Slc22a2 -0.888
GUGGGAUUCCAGUAGAAAUTT against Olfr1116 0.559
GGUUUUGCACAGCAUUGGUTT against Efna1 -1.02
GUUCCACUACUUCUGCUCCTT against Olfr583 0.41
GGCAGUCUUGUCCCUUGUATT against Myl12a -0.74
GAGCAAUAAGCUAGGGUGATT against Olfr1428 0.239
GGGACUUUGGGCUAAAUAGTT against Tspan1 -1.32
CCACUUCAGUAUUUGGCUUTT against Tas2r137 -0.404
GGAUUACGGUGGGAUCAUGTT against Faxc -1.38
GCUAAUUCCCUGGCCUCAATT against Tro -0.627
GCCCAAAAGUAUAAACCAGTT against Peg12 0.318
GGCAUAGUUGCUGUUCUCUTT against Slc9a9 -0.871
CGGGAAAUUUCUAUUGGACTT against Akr1c12 0.312
GGAGACUUAGAAAAAGACUTT against Olfr1426 1.17
GGUCCUGUUAAACUGAAAGTT against Fkbp1a -1.45
GGUGAACUUUACCUUCAACTT against Mov10 0.867
GGACUCCCUGGAUUUCAGATT against Rapgef3 -1.34
GCUUCCAGUCAGUGGUUACTT against Rara 1.07
GGAUGAAACUAUUCAGCACTT against Chml -0.635
GGACUCUGGACCUUAUGCUTT against Tmem202 -0.921
GGAUCGGUGAGAUUGUAGCTT against Phyhd1 -0.177
GGUACAGUGCAUCGACAUGTT against Eng 0.879
GGCGAAAAGCCGUUCCAUUTT against E430018J23Rik 0.664
GGGAUCUUACAUGCCACCATT against Olfr1231 -0.000779
GGAGAAAUGUCAGUGCGAUTT against Mlc1 0.431
GGUAGGAUGAGUUGAAGAGTT against AF366264 0.0631
GGUCUUACCAACAGAACCCTT against Rad51ap1 1
GGCUGUGCUACAGUUUCUCTT against Get4 -0.498
GGUUCUUGUUUUUACCCGCTT against Fam187b 1.19
GCGACAGAGGAAGCUUGUUTT against Mak16 0.634
GCCAUUCUAACUCUGCCUCTT against Olfr639 0.232
GGUCAUCGAUAAGAAAAGATT against Hunk -1.09
GGAGAAUAAUAAGCUGGAATT against Hap1 0.12
GGUUGUGAAUGUAAGUGAGTT against Entpd1 -0.787
GGGUCUUCUUCCUGAGUGUTT against Ak8 -1.67
GCAUAUGGCACCACAUUGUTT against Psg25 0.0646
GGUAGUAGGAGGAAUGACGTT against Ccdc93 -0.353
GCUGAACCUGCAGCACAUCTT against Mettl7a2 -0.0665
GGUGGAGAAACAAAUUAGUTT against Rab9 1.47
GGAGUAUGGCGAAUUCUAUTT against Hsp90ab1 1.34
GCUUCGCUCGCAUUCUUAUTT against Rsrc1 -0.299
GCGGUAUCCUAGCUGUGAATT against Brsk1 -0.0667
GCCUCUCCUGUGAAUGACATT against Erlec1 -0.699
GUUCAAGAGGGAGCUGGAATT against Pomc 0.842
GGAAACACCAAGAUUCCAGTT against Sprr3 -0.445
GCCCAUGUGUAAUACAUUUTT against Prps1 0.789
GCAUUCAUCAAAUUUACAGTT against Prrg4 -0.67
GGACAGCACAAUUACCUUUTT against Nr3c1 -0.299
GGACACAGAAAAAGUUGAATT against Tbc1d4 -0.0174
CCCUUUCGAGGUGGUAAAATT against Slc25a21 0.11
GGAGAUAAUUGGUUUACAGTT against Vmn1r23 -0.647
GGUCUUCCAGAACAAUUACTT against Prtn3 0.439
CCAAUAUGAGACCAUCAUUTT against Sv2b 0.385
GGUUUGAAUUCAAGUUCAUTT against Klhl5 0.616
GCUAUGACUUCAACGACUATT against Pcsk4 -0.309
GGCUGCCUUGCUGAUUUGATT against Boc 0.762
GCACUUAGUCCUACAUGACTT against Fut1 -1.21
GCACAUGUCUGUGAUUCAATT against St8sia1 -0.166
GGAUCUAUGGGUAUCCUGCTT against Adam1a -1.8
GGAGGAGUAUGUUAAGGCCTT against Myh6 0.193
GGGCUUAUUCUCAGUUCUGTT against Slc17a1 -0.395
GCCAUGCUAAUCAAGACGGTT against Gtf2ird2 -0.99
CCUUUGAUCAAUUCUGAGUTT against Glb1 -0.554
GGGUUUCCAAGAAGGAAGCTT against Utp25 0.852
GGAAGUAGAUUUGAAGUUGTT against Btbd35f1 0.256
GCAGGUGCCUUCAAAAACCTT against Pm20d2 -0.926
GGGUAGUUAUACAAACUAATT against Snapc5 1.53
GCUUACCCUGACUCCAAUUTT against Dhx33 -1.76
GGCCUAUGUCAGCACUUUATT against Eif3f -0.113
CCAGUAAACCUACAUGUUCTT against Htr3b -0.024
CCGUGAUAAUGUAACACCUTT against Prtg 0.0383
GGGCUAUGUUCGAAGUAAATT against Kbtbd3 -0.848
GGAUGCUUUACCAAAUGAATT against Slc44a3 0.147
GGGUAUCUGAUUUAUAAGCTT against Mageh1 -0.371
GCAGAGCGGGAUUUCAUUCTT against Sh3glb2 -1.23
GCAAUAGCAGCAACUCUUATT against Dbpht1 -0.369
GGGUUCAAAAGCCCAUAUUTT against Gm6787 0.206
GGGACGUAAAUCAAAUGAATT against P2ry12 0.096
GGAGAUUGGAUCCCGAAACTT against Pxn -0.431
GCUGUGUUAGGAUUGUCCATT against Olfr553 0.252

z-score, active:
AUGCGUCCUUCACCAACGATT against Tmem158 -3.28
GGCUCGUCAAAUCAAGUAUTT against H2bc6 -2.37
GUCACUGAAUUUCUCCUCUTT against Olfr104-ps -2.28
CCUCUAGAUAGUGUUAGAGTT against Smarcd1 -2.19
GGAGACUUAUUGAGCAAGUTT against Usp44 4.42
GCAACAGUUGGUCUAAAAUTT against Psma1 -2.11
UGCUGUGGUCACUCCCAUGTT against Olfr457 -2.04
GGGCUUCUUCUGCUAUGACTT against Plppr2 -2.2
CGAGGAGCCUGAAAUAUGGTT against Exosc2 -2.42
CCUAAAUUUCCAACAGUCCTT against Tmem81 2.05
CCUUAAUCGCAUCAAAUUATT against Slc1a3 2.35
GGUCAAAAGUUCUGGACAGTT against Spin4 5.6
GGUCAUUGGUUCCUCCCUUTT against C2cd4c 2.59
CGUUACCAUGAGAGUUAAUTT against Pcdhb19 3.83
GGUCUGUGGACUGAACUUATT against Bcl2l11 -2.6
GGUGUUUGUGAAGGAGCAGTT against Fam117a 2.98
CGAGUUUGACCGGACCAUCTT against Ssna1 2.44
GGAAUUCUUCAUCCAUGGATT against Olfr570 -2.66
GGUGUUAAUCCAGUUCAAUTT against Bbs12 2.26
CGGGCUGAAUGUGUUUGUGTT against Slc10a4 2.62
CGCUGUGCUGAGCUUACUUTT against D17H6S53E -2.36
